Test results: PubChem BioAssay (NCI)
The panel holds about 83,000 compounds, 20% with a hit somewhere; the sample as a whole holds those more often.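 Cells were grown in 96-well plates and exposed to the test compound at a single concentration for 48 hours; results are reported as percent growth, with values below 10 considered active.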 Values without a mark were called inactive. The source made the active and inactive calls.

system: OVCAR-5 ovarian; assay: NCI-60 one-dose screen, 48 h (100 = growth as untreated, 0 = no growth, -100 = all killed); details: 10 µM unless noted
Procedure: Growth inhibition of the OVCAR-5 human tumor cell line is measured as a screen for anti-cancer activity. Cells are grown in 96 well plates and exposed to the test compound for 48 hours. Compounds are tested at a single concentration, which is 10^-5 M for most compounds. The reported endpoint is percent growth (GI% or GIPRCNT), where numbers from 0 - 100% represent growth inhibition, and numbers from -100% - 0 represent cell death. For example, a value of 40 represents 60% growth inhibition. A value of 0 means no net growth occurred over the course of the experiment. A value of -40 indicates 40% of cells at the beginning of the experiment died by the end of the experiment. A value of -100 means all cells are dead at the end of the experiment.
NCI-60 Human Tumor Cell Lines Screen was performed using the standard one-dose NCI protocol, which is described in more detail at https://dtp.cancer.gov/discovery_development/nci-60/default.htm.
Compounds with GIPRCNT values below 10 were considered active. Activity score was based on GIPRCNT using the following formula: […]
Score is 0 for GIPRCNT values of 100 or above, 50 for GIPRCNT values of 0, and 100 for GIPRCNT values of -100.

SMILES	growth
O=S(=O)(Nc1cc(Cl)ccc1Cl)c1ccc(-c2cnc(C3CC3)o2)cc1	72.1%
O=C(Nc1ccc(Oc2cccc(F)c2)c(Cl)c1)c1cccnc1	72.6%
CCO/C=N/C1=C(C#N)C(c2ccc(Cl)cc2)c2sc3c(F)cccc3c2O1 (stereo not given)	89.2%
COc1ccc(/C=N/NC(=O)c2ccc(-n3cc(-c4ccccc4)nn3)cc2)cc1OC	97.9%
Cc1ccc(C(=O)c2ccc(CC(=O)N/N=C/c3ccccc3O)n2C)cc1	92%
COc1ccc2cc1Oc1ccc(cc1)C[C@H]1c3c(cc4c(c3Oc3cc5c(cc3OC)CCN(C)[C@@H]5C2)OCO4)CCN1C	90.2%
O=C(/C=C/c1cccc(Cl)c1)c1ccc(Nc2nc(Nc3ccc(F)cc3)nc(Nc3ccc(Cl)cc3)n2)cc1	98%
Cc1c(O)cc(-c2cnc(Nc3ccccc3)s2)c(O)c1C	111%
Cc1ccc(-c2nc(N3CCCNCC3)c3oc(-c4ccc(C)cc4)nc3n2)cc1	78.5%
CC(C)c1ccc(C(=O)Nc2sc3c(c2C(N)=O)CCC(=O)C3)cc1	8.42% (active)
CN(C)CC1CCC(CN(C)C)C1=O (stereo not given)	122%
CN1CCN(c2cc(Nc3cc(C4CC4)[nH]n3)nc(Nc3ccc(CC(=O)NCc4cccc(F)c4)cc3)n2)CC1	11%
O=C(Nc1ccc(OS(=O)(=O)c2ccc(F)cc2)cc1)C1CCCCCC1	99.7%
N#CSc1c[nH]c2cccc(/C=C/C(=O)/C=C(/C=C/c3cccc4[nH]cc(SC#N)c34)OB(F)F)c12	-10.8% (active)
COc1ccc(C2=C(Br)C(=O)c3nc(C)ccc3C2=O)cc1	109%
CCN(CC)c1ccc(\C=N/N=C(N)/C(N)=N\N=C/c2ccc(N(CC)CC)cc2)cc1	126%
COC1=CC(c2ccc[nH]2)=N/C1=C\c1[nH]c(C)c(C)c1CCC(=O)OCc1ccccc1	7.87% (active)
COC(=O)CC[C@H](C)[C@H]1CC[C@H]2[C@@H]3CC[C@@H]4CC5(CC[C@]4(C)[C@H]3CC(=O)[C@]12C)Nc1ccccc1NC5=NC(C)(C)C (stereo not given in full)	89.1%
CC(C)COc1nc2c(c(=O)n(C)c(=O)n2C)n1C	112%
O=C(/C=C/c1cn(-c2ccccc2)nc1-c1ccc(Cl)cc1)c1ccc(F)cc1	99.3%

SMILES	growth
O=C(c1ccncc1)N1N=C(c2ccc(Cl)cc2)C[C@H]1c1cn(-c2ccccc2)nc1-c1ccccc1	105%
COc1ccc(-c2nn(-c3cccc(Cl)c3)cc2-c2cc(-c3ccc(Br)cc3)nc(N)n2)cc1	97.2%
O=C(CSc1nc2ccc([N+](=O)[O-])cc2[nH]1)Nc1ccc([N+](=O)[O-])cc1	63.3%
[O-]/[N+](=C\c1ccc(-n2cc(Cc3ccccc3Cc3cn(-c4ccc(/C=[N+](/[O-])c5ccccc5)cc4)nn3)nn2)cc1)c1ccccc1	112%
Clc1ccc2c(c1)C(c1c[nH]c3ccccc13)(c1c[nH]c3ccccc13)CCO2	96%
COCCNC(=O)Nc1ccc2nc(-c3cccs3)c(-c3cccs3)nc2c1	87.9%
COc1ccc(Nc2nnc(-c3ccc(OC)c(OC)c3)o2)cc1	100%
CCOC(=O)c1ccc2c(c1)nc(-c1ccccc1)n2C1CCCCC1	117%
COc1ccc(-c2cc(-c3cccnc3)nc3sc4c(=O)[nH]c(-c5ccc(Cl)cc5)nc4c23)cc1OC	98.2%
COc1cc2c(c(OC)c1OC)CCC(c1cccc(NC(=O)c3ccc(Br)cc3)c1)O2 (stereo not given)	93.3%
Cc1cn(-c2cc(NC(=O)c3cncc(C#Cc4cnc(N)c5ncccc45)c3)cc(C(F)(F)F)c2)cn1	60.3%
COc1ccc(C(O)c2cc3c(N)c(C(=O)Nc4cccc(Br)c4)sc3nc2C)cc1 (stereo not given)	11.2%
N=C(N)c1ccc(-c2ccc(-c3ccc(Cl)c(Cl)c3)s2)nc1	20.1%
CCCCCCCCCCCCCCCCCCOc1ccccc1CC(=O)OCC[N+](C)(C)C	31.8%
Cn1ccnc1C(=O)/C=C/c1ccc(CC(=O)Nc2cc(C(F)(F)F)cc(C(F)(F)F)c2)cc1	83.8%
CCN(CC)CCCCCNc1cc(OC(=O)c2ccc(Cl)cc2)cc2cccnc12	118%
C[C@@H](CO)[C@@H]1CCC=C2CC[C@]3(C)[C@H](CC[C@@H]4[C@@]5(C)CCCNC(C)(C)[C@@H]5CC[C@]43C)[C@H]21	82.9%
CCOc1ccc(NC(=O)CSc2oc(-c3ccccc3)nc2S(=O)(=O)c2ccc(C)cc2)cc1	101%
O=C(NNC(=O)c1ccc(NC(=O)c2ccccn2)cc1)Nc1ccc([N+](=O)[O-])cc1	92.4%
CCCCCCCC[C@@H]1N[C@@H](C(=O)OC)Cc2c1[nH]c1ccccc21	89%
